Compounds without any hit were thinned out: in the full panel of roughly 83,000, 20% have a hit.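 Activity criterion: percent growth below 10, measured after cells in 96-well plates were exposed to a single compound concentration for 48 hours.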 Unmarked numbers belong to inactive results. Activity calls are given as the source filed them.
Test system: OVCAR-5 ovarian
Assay: NCI-60 one-dose screen, 48 h (100 = growth as untreated, 0 = no growth, -100 = all killed)
Conditions: 10 µM unless noted
Protocol: Growth inhibition of the OVCAR-5 human tumor cell line is measured as a screen for anti-cancer activity. Cells are grown in 96 well plates and exposed to the test compound for 48 hours. Compounds are tested at a single concentration, which is 10^-5 M for most compounds. The reported endpoint is percent growth (GI% or GIPRCNT), where numbers from 0 - 100% represent growth inhibition, and numbers from -100% - 0 represent cell death. For example, a value of 40 represents 60% growth inhibition. A value of 0 means no net growth occurred over the course of the experiment. A value of -40 indicates 40% of cells at the beginning of the experiment died by the end of the experiment. A value of -100 means all cells are dead at the end of the experiment.
NCI-60 Human Tumor Cell Lines Screen was performed using the standard one-dose NCI protocol, which is described in more detail at https://dtp.cancer.gov/discovery_development/nci-60/default.htm.
Compounds with GIPRCNT values below 10 were considered active. Activity score was based on GIPRCNT using the following formula: […]
Score is 0 for GIPRCNT values of 100 or above, 50 for GIPRCNT values of 0, and 100 for GIPRCNT values of -100.

Row | Compound | growth
1 | COC1OC(CO)C(O)C(O)[CH]1[Hg][O]C(C)=O (stereo not given) | 102%
2 | CC[C@H](NC(=O)[C@H]1CCCCN1C)C(=O)N(C)[C@H](C[C@@H](OC(C)=O)c1nc(C(=O)N[C@@H](Cc2ccccc2)C[C@H](C)C(=O)O)cs1)C(C)C | 37.5%
3 | O=C(O)C(Cl)(Cl)C(F)(F)F | 103%
4 | Cc1ccc(Nc2nc3c(s2)C2=CC[C@@H]4[C@H](CC[C@]5(C)C(=O)CC[C@@H]45)[C@@]2(C)CC3)cc1 | 72.4%
5 | ClCCN(CCCl)c1ccc(-n2cnc3c(Cl)ncnc32)cc1 | 117%
6 | Clc1cc(N2CC2)nc(N2CC2)n1 | 102%
7 | CCC(CC)CC1(C)CC2(C)CCOC2OO1 (stereo not given) | 113%
8 | O=C1NC(=O)C(=Cc2cccn2CCCCCn2c3ccccc3c(=O)c3ccccc32)C(=O)N1 | 101%
9 | CCCC[C@H](NC(=O)[C@H]1CCCN1C)C(=O)N(C)[C@H](C[C@@H](OC(C)=O)c1nc(C(=O)N[C@@H](Cc2ccccc2)C[C@H](C)C(=O)OCC)cs1)C(C)C | 32.7%
10 | COc1cc(C=C2c3ccccc3C(=O)c3ccccc32)ccc1OCCCCOc1cc2c(cc1OC)C(=O)N1CCCC1C=N2 (stereo not given) | -61.3% (active)
11 | CC(C)(C)C(=O)OCOP(=O)(OCOC(=O)C(C)(C)C)C1CCCN(O)C1=O (stereo not given) | 32.5%
12 | CC(C)=CCc1c(O)c(C(=O)CC(C)C)c(O)c2c(-c3ccccc3)cc(=O)oc12 | 84.9%
13 | O=C(Nc1ccc(Br)cc1)c1cc(Br)cc(Br)c1O | 9.56% (active)
14 | Nc1nc([Se])c2ncn(C3OC(CO)C(O)C3O)c2n1 (stereo not given) | 60.8%
15 | CCCCCC1(CCBr)C(=O)NC(=O)NC1=O | 96.6%
16 | C#Cc1ccc2c(c1)C(c1ccccc1)=NCC(=O)N2C | 85.5%
17 | Cc1cc(N(CCCl)CCCl)ccc1C=Nc1ccc(-c2csc(Cc3ccccc3)n2)cc1 | 54.4%
18 | COc1ccc(Nc2ccc([N+](=O)[O-])cc2[N+](=O)[O-])cc1CN(CCCl)CCCl | 50.2%
19 | COc1ccc(S(=O)(=O)Nc2c(/C=C\c3cc(OC)c(OC)c(OC)c3)ccc(OC)c2O)cc1OC | 33.7%
20 | O=P1(NCCCl)OCCCN1CCCl (stereo not given) | 106%

Row | Compound | growth
21 | CC[C@H](C)[C@H](NC(=O)[C@H]1CCCCN1C)C(=O)N(C)[C@H](C[C@@H](O)c1nc(C(=O)N[C@@H](Cc2ccccc2)C[C@H](C)C(=O)O)cs1)C(C)C | 101%
22 | C[C@@]1(CCCCCCCCCc2ccc(O)cc2)C[C@]2(C)OC(=O)C[C@@H]2OO1 | 94.7%
23 | N/C(=N\N=C\c1ccc(-c2ccccc2)cc1)N[N+](=O)[O-] | 56.9%
24 | O=[N+]([O-])CC(O)C(Cl)(Cl)Cl (stereo not given) | 93.6%
25 | CO[C@H]1CC[C@@]2(C)C(=CC[C@@H]3[C@@H]2CC[C@]2(C)C(=O)C(=O)C[C@@H]32)C1 | 103%
26 | CC(C)(C)C(=O)OCOP(=O)(NCc1ccccc1)C1CCCN(O)C1=O (stereo not given) | 94.5%
27 | CC(=O)OC1CCC2C3CCC4=C/C(=N/OC(=O)c5ccc(N(CCCl)CCCl)cc5)CCC4(C)C3CC(C)C12 (stereo not given) | 101%
28 | COC(=O)[C@@H](C)C[C@H](Cc1ccc(F)cc1)NC(=O)c1csc([C@@H](C[C@H](C(C)C)N(C)C(=O)[C@@H](NC(=O)[C@H]2CCCCN2C)C2CC2)OC(C)=O)n1 | 49.8%
29 | CC1=C2[C@@H](CC1)[C@]1(C)O[C@@](C(C)C)(C[C@H]1O)[C@H]2OC(=O)C1CC1c1ccccc1 (stereo not given in full) | 97.5%
30 | CC1[C@H](C)OC(=O)CC(O)CC(O)CC(O)CCC(O)C(O)C[C@]2(O)CC(O)C(C(=O)O)C(CC(OC3O[C@H](C)[C@@H](O)[C@H](N)[C@@H]3O)/C=C/C=C/C=C/C=C/CC/C=C/C=C/[C@H](C)[C@H]1O)O2 (stereo not given in full) | 95.4%
31 | CCOC(=O)[C@@H](C)C[C@H](Cc1ccccc1)NC(=O)c1csc([C@@H](C[C@H](C(C)C)N(C)C(=O)[C@H](CCC(C)C)NC(=O)[C@H]2CCCCN2C)OC(C)=O)n1 | 28.2%
32 | COC(=O)[C@@H](C)C[C@H](Cc1ccccc1)NC(=O)c1csc([C@@H](C[C@H](C(C)C)N(C)C(=O)[C@@H](NC(=O)CN(C)C)C2CC2)OC(C)=O)n1 | 56.3%
33 | CC1=C(CCCOC(=O)[C@H](N)CC(C)C)C2=C(C)C3(CC3)[C@@](C)(O)C(=O)C2=C1 | 22.8%
34 | COC(=O)[C@@H](C)C[C@H](Cc1ccccc1)NC(=O)c1csc(CC[C@H](C(C)C)N(C)C(=O)[C@@H](NC(=O)[C@H]2CCCCN2C)C(C)C)n1 | 54%
35 | O=C(N/N=C\c1ccc(N(CCCl)CCCl)cc1)c1cccc([N+](=O)[O-])c1 | 109%
36 | COc1cc(/C=C\c2cc(OC)c(OC)c(OC)c2)cc(NS(=O)(=O)c2cccc(Cl)c2)c1OC | 19.5%
37 | CCOP(=O)(Nc1ccc2c(c1)/C(=N/NC(N)=S)c1ccccc1-2)OCC | 105%
38 | CC12CCC=CC1CCC1C2CCC2(C)C(c3ccc(=O)oc3)CCC12O (stereo not given) | -80.4% (active)
39 | C=CC1=C[C@@H]2[C@@H]3O[C@]4(CC[C@H](O4)[C@@H](C)C[C@@H](O)C3=O)C[C@H](O)C3=NCC[C@@]32CC1 | -24% (active)
40 | COC(=O)[C@@H](C)C[C@H](Cc1ccccc1)NC(=O)c1csc([C@@H](C[C@H](C(C)C)N(C)C(=O)[C@@H](NC(=O)[C@H]2CCCCN2C)C2CCCCC2)OC(C)=O)n1 | 23.1%

Reference: PubChem BioAssay (NCI)
